Screening results: PubChem BioAssay, National Center for Advancing Translational Sciences (NCATS)
In the library only some 7.4% were active in any assay of this set; here they are far more common.
SMN2 splice enh: enhancers of SMN2 splice variant expression | 210,000 compounds, 2.8% hits | Potency, µM (doses to about 46.1 µM), inactives show at the top dose activity change, positive = activation, most hits filed as activators | AID 1458 | HEK293 SMN2-luciferase splicing reporter, luminescence, 30-36 h; further: % of control where 0% means no effect; nearly all actives have a fitted effect of over 55% in size
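HEK293 cells carry an SMN2 minigene-luciferase reporter in which exon 7 inclusion puts luciferase in frame. Cells were seeded at 2000 cells/well, attached for 10-12 hours, then exposed to compounds for 30-36 hours at 37C before ONE-Glo luminescence.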
ELG1 genotoxic: inducers of genotoxicity in HEK293T ELG1-luciferase cells | AID 504466 | HEK293T ELG1-luciferase reporter, luminescence, 16 h | Potency, µM (series often up to 46 µM), inactives show at the highest dose activity change, positive = activation, usual class: activators | 330,000 compounds, 1.3% hits; further: % of control where 0% means no effect; nearly all actives have a fitted effect of over 60% in size
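ELG1-luciferase HEK293T cells, 2,000/well; compound pinned in; 16 hr, 37 °C, 5% CO2; ONE-Glo, 30 min RT; luminescence on CCD imager.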
Rab9 promoter act: activators of Rab9 promoter. Potency, µM (series often up to 9.22 µM), inactives show at the top dose activation, negative = inhibition, usual class: activators. AID 485297. Huh7 Rab9 promoter-luciferase reporter, luminescence, 24 h. 320,000 compounds, 2.8% hits; further: % of control where 0% means no effect; nearly all actives have a fitted effect of over 60% in size
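Luminescence from Amplite-detected luciferase (10 minutes, ambient) reports Rab9 promoter activation. Before that, stable Rab9-luciferase Huh7 cells (1500/well, reduced-serum OP-MEM I plus 10% FBS) were exposed to compound for 24 hours at 37C.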
FLuc modulator: counter-screen for miR-21 project: firefly luciferase inhibitors or activators; P08659; purified FLuc, Km substrates, luminescence inhibition; Potency, µM (top dose mostly 57.5 µM), inactives show at the highest dose activity change, negative = inhibition, actives largely listed as inhibitors; 360,000 compounds, 6.9% hits;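 further: plate controls were vehicle for no effect and reference inhibitor for full effect; nearly all actives have a fitted effect of over 55% in size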
Target sequence (P08659 whole entry, looked up): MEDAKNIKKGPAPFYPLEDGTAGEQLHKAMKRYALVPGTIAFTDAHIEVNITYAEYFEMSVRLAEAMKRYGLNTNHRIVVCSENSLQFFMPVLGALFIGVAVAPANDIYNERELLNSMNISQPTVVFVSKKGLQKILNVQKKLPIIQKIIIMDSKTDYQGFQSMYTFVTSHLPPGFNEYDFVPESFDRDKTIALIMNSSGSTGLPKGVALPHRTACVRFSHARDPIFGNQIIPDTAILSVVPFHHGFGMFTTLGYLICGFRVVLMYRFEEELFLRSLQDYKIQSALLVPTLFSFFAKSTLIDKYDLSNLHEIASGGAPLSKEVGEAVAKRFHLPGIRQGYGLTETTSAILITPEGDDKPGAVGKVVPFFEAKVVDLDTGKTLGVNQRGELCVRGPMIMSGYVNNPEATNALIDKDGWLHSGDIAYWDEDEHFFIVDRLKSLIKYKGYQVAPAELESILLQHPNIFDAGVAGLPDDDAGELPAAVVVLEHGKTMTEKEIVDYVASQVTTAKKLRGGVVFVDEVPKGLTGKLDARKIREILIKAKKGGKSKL
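Purified P. pyralis luciferase (10nM final) with 10uM D-luciferin and 10uM ATP (Km levels) in 50mM Tris acetate pH 7.5, 10mM Mg acetate, 0.01% Tween-20, 0.05% BSA; qHTS 6-point titration, ~60 µM downward; luminescence read.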
NPC1 promoter act: activates the NPC1 promoter | Huh7 NPC1 promoter luciferase reporter, 24 h | 320,000 compounds, 2.4% hits | Potency, µM (doses to about 9.22 µM), without a hit: at the top dose activation, hits mostly activators; further: % of control where 0% means no effect; nearly all actives have a fitted effect of over 60% in size
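Huh7 reporter cells (NPC1 promoter driving luciferase) are dosed with compound for 24 h at 37 °C, 5% CO2; luciferase detection reagent is then added and luminescence measured after 10 min at ambient temperature.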
An asterisk follows results filed as active; ? = inconclusive; . = no result given; [ ] = remark or other dose. The call rests on the fitted dose curve; in most records, active means well fitted curve in the direction sought with a large enough effect; inconclusive means small, poorly fitted or top-dose-only effect, or another doubt; inactive means no such curve, though single readings can be large; an effect the other way counts as inactive or inconclusive. Potency means the concentration at half of the fitted maximal effect.

SMILES | SMN2 splice enh | ELG1 genotoxic | Rab9 promoter act | FLuc modulator | NPC1 promoter act
O=C(COC(=O)CC1SC(N2CCCC2)=NC1=O)Nc1ccc(Br)cc1 (centres undefined) | . | 1% | 13% | 6% | -8%
CCNc1nc(NC(C)CC)nc(Oc2ccc(OCC)nn2)n1 (centres undefined) | 5.6µM* | ? | -3% | -2% | -9%
Cc1cc(=O)oc2c(C)c(OC(C)C(=O)NCC3CCC(C(=O)O)CC3)ccc12 (centres undefined) | . | 1% | -1% | -1% | 6%
CC(C)CC1c2[nH]c3ccccc3c2CCN1C(=O)c1cnccn1 (centres undefined) | . | ? | 3.5µM* | 11µM* | 3.5µM*
Cc1cc(OCC(=O)Nc2ccc3c(c2)OCCO3)cc(C)c1Cl | 10% | 1% | 1% | ? | 4%
COc1ccc(-c2cn3c(C)c(C(=O)Nc4cccc(NC(C)=O)c4)sc3n2)cc1 | -18% | 2% | -3% | 9.5µM* | 9%
COc1ccc(C(=O)C(OC(=O)c2ccccc2)c2ccccc2)cc1 (centres undefined) | 22% | ? | ? | ? | ?
CC(C)(C)C(=O)NC(=S)Nc1sc2c(c1C(N)=O)CCC2 | 10µM* | 28% | ? | 4.8µM* | ?
Cc1[nH]n(-c2ccc(Cl)cc2)c(=O)c1/C=N/c1nnc(-c2ccccc2)s1 | 19% | 6% | 0% | 19µM* | -2%
Clc1ccccc1-c1nc(N/N=C/c2cccnc2)c2ccccc2n1 | -20% | -3% | -1% | 0% | 3%
CC(=O)NS(=O)(=O)c1ccc(NC(=O)c2cc(-c3ccc(C)cc3)nc3ccccc23)cc1 | 18% | 10% | 16% | 8.5µM* | 0%
Cc1cccc(NC(=O)c2cnn(-c3ccccc3)c2-n2cccc2)c1C | 8% | . | . | -17% | .
Cc1ccc2oc(-c3cc(NC(=O)/C=C/c4ccco4)ccc3Cl)nc2c1 | -5% | . | . | ? | .
O=C(COC(=O)c1ccc(F)c(S(=O)(=O)N2CCOCC2)c1)c1ccccc1 | . | 5% | . | . | .
O=C(O)COc1ccccc1/C=N/NC(=O)CSc1nnc(SCc2ccc(Cl)cc2)s1 | . | -3% | 5% | 9.5µM* | 13%
CC(=O)c1cccc(NC(=O)N2CCC(c3ccc(C)cc3)C2)c1 (centres undefined) | . | 3% | 15% | 17µM* | ?
CCc1cc2c(=O)[nH]c(N3CCCC3)nc2s1 | ? | 11% | ? | ? | 17%
Cc1ccc(S(=O)(=O)NNC(=O)C2Cc3c(ccc4ccccc34)O2)cc1 (centres undefined) | -37% | -5% | -2% | 7% | -4%
Cn1c(=O)n(C)c2cc(C(N)=O)ccc21 | 22µM* | 9% | 1% | 8%[2.3 µM] | -2%
O=C(Nc1cccc(C(=O)N2CCN(c3ccccc3F)CC2)c1)c1nsc2ccccc12 | . | . | . | 3µM* | .
O=C(NC(=S)Nc1ccc(N2CCOCC2)cc1)c1ccccc1 | ? | 12% | ? | ? | ?
COc1ccc(OC)c(CNC(=O)c2ccc(Sc3ccc(C)cc3)c(N)c2)c1 | . | . | . | -15% | .
O=C(Cn1nc2ccccc2n1)N/N=C/c1cc(Cl)cc([N+](=O)[O-])c1O | -23% | 6% | -3% | ? | -1%
CSc1nc2c(c(=O)[nH]1)C(c1cccc(Br)c1)CC(=O)N2 (centres undefined) | -6% | 1% | -2% | ? | 2%
O=C(NCC1CCCO1)c1ccccc1-c1nc(-c2ccc(Cl)cc2)no1 (centres undefined) | -4% | -7% | -6% | 15µM* | 3%
SMILES | SMN2 splice enh | ELG1 genotoxic | Rab9 promoter act | FLuc modulator | NPC1 promoter act
O=C(Nc1cccc(NC(=O)c2ccc(Br)o2)c1)c1ccccc1 | ? | -5% | -2% | ? | 13%
O=C1c2ccccc2C(=O)C1c1ccccn1 | . | ? | 1.4µM* | 11µM* | 2.5µM*
N#C/C(=C(/O)c1ccc(-c2cccc([N+](=O)[O-])c2)o1)c1nc2ccccc2s1 | 2% | -4% | 17% | 3µM* | 8%
CC(C)c1ccc2c(c1)CC[C@H]1[C@@](C)(CN)CCC[C@@]21C | -6%[9.22 µM] | . | . | . | .
COc1ccccc1NC(=O)c1cc2ccc(O)cc2o/c1=N\O | 10% | 3% | -2% | 5.4µM* | 1%
COc1ccc(-n2cc(CNCC3CCOCC3)c(-c3cccc(F)c3)n2)cc1 | . | -3% | -5% | ? | -5%
CC1=C(c2ccc(F)cc2)[N+](=O)C(C)(C)N1[O-] | . | -1% | -2% | 27µM* | -5%
Cc1ccc(-c2nc(N=Nc3ccc(O)cc3)n[nH]2)cc1 | 25µM* | 2% | -9% | 8.5µM* | 5%
CCOc1ccc(C(=O)Nc2cccc(C(=O)O)c2C)cc1Cl | 0.5µM* | -10% | ? | 3.4µM* | ?
